Screens deposited in PubChem BioAssay by several laboratories.
Peg3 promoter – inhibitors of Peg3 promoter. HeLa PEG-Prom luciferase reporter, luminescence, overnight. inhibition, % at 20 µM. hit rate 1.7% among 360,000. AID 588405;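 active = inhibition of at least 50% at 20 µM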
PAX8 inh HTS – inhibitors of PAX8 transcriptional activity in RMG-I cells; RMG-I TPO-luciferase reporter, SteadyGlo, 24 h; AID 652154; hit rate 1.2% among 360,000; inhibition, % at 12.6 µM;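 active = mean replicate inhibition at least 60% with every replicate also reaching 60%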;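 note: luciferase light reporting Pax8 driven TPO promoter activity; plate controls were median of neutral control wells for no effect and mitoxantrone controls for full effect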
EWS-Fli inh – EWS/Fli transcriptional activity inhibition. inhibition, % at 12.6 µM. AID 651661. A673 NR0B1-luciferase reporter, viability-normalised. hit rate 0.67% among 350,000;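 active = mean inhibition of at least 50% after viability correction, with every replicate also passing that limit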;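 note: firefly luciferase signal divided by Alamar Blue viability fluorescence both relative to DMSO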
MITF TRPM1 inh – MITF TRPM1 promoter inhibition in SK-MEL-5 cells. SK-MEL-5 TRPM1 promoter luciferase, 24 h. inhibition, % at 12.5 µM. hit rate 0.83% among 330,000;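 active = mean inhibition across replicates of 60% or more, whatever share of single replicates reaches that level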
ABHD5 PLIN5 PPI – inhibitors of human ABHD5-perilipin-5 interaction; Q00G26+Q8WTS1; AID 602281; inhibition, % at 4 µM; hit rate 0.78% among 360,000; Split G. princeps luciferase complementation, luminescence, 4 h;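 active = inhibition above the mean inhibition across every tested compound plus 3 SD, cut at about 22% in these data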;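 note: 0% = DMSO only wells and the 100% control is not disclosed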
Shn3 3UTR inh – Schnurri-3 reporter inhibition in Clone20 osteoblasts | Clone20 osteoblast Shn3 3'UTR firefly luciferase, 24 h | inhibition, % at 12.5 µM | hit rate 0.52% among 360,000 | AID 588674;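 active = mean inhibition of at least 75% with every replicate also reaching 75%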;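 note: 0% = median of neutral control wells and 100% = pilot-screen positive control compound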
An asterisk follows results filed as active; ? = inconclusive; · = no result shown; ! = not active in a repeat. In the library only some 3% were active in any assay of this set; here they are far more common.

SMILES	Peg3 promoter	PAX8 inh HTS	EWS-Fli inh	MITF TRPM1 inh	ABHD5 PLIN5 PPI	Shn3 3UTR inh
COc1ccc(-c2nnc(SCC(=O)Nc3sc4c(c3C#N)CCCC4)n2-c2ccccc2)cc1	53.3*	·	21.9	6.0	-3.7	-11.5
COc1ccc2c3c([nH]c2c1)[C@@H](CO)N(C(=O)c1ccncc1)CC31CCN(Cc2cccnc2)CC1	·	·	-11.9	·	·	·
CCCNC(=O)N1CC2(C1)CN(C(=O)Nc1ccc(F)cc1)[C@H](CO)c1[nH]c3cc(OC)ccc3c12	·	·	5.4	·	·	·
COc1ccccc1/C=C/C(=O)/C=C/c1ccccc1O	100.5*	43.4	43.1	66.0*	10.6	-12.4
O=C(NCC1CCCN(Cc2ccc3nonc3c2)C1)c1cccc(C(F)(F)F)c1 (stereo not drawn)	50.8*	4.1	10.6	7.7	-3.9	3.5
C[C@@H]1CN([C@@H](C)CO)C(=O)Cc2cc(NC(=O)Nc3ccccc3)ccc2O[C@H]1CN(C)Cc1ccc(-c2ccccc2)cc1	·	68.4*	10.2	·	·	·
CCN1CCc2c(sc(NC(=O)c3cc4ccccc4cc3OC)c2C(N)=O)C1	109.9*	-3.8	·	37.4	15.6	19.5
Cn1c(C(=O)N2CCCCCC2)cc2c(=O)n(C)c3ccccc3c21	-9.8	1.4	-20.8	-11.5	-1.8	-4.1
Cc1cc(OCc2nc(N)nc(N)c2-c2ccc(Cl)c(Cl)c2)ccc1[N+](=O)[O-]	49.5	43.8	63.5*	45.3	14.8	69.6
O=C(CCN1C(=O)/C(=C/c2cccs2)SC1=S)Nc1cccc(O)c1	-12.7	8.9	2.6	-11.0	2.7	-50.7
O=C(C[C@@H]1CC[C@@H](NC(=O)c2cccc(F)c2)[C@@H](CO)O1)NCc1ccccc1	·	-8.7	1.5	·	·	·
O=[N+]([O-])c1cc(-c2nnc(-c3ccccc3)o2)ccc1Oc1ccc(Cl)cc1	-27.2	97.8*	-50.8	4.6	5.2	-12.6
C[C@@H]1CN([C@@H](C)CO)C(=O)c2ccccc2-c2ccccc2CO[C@H]1CN(C)CC1CC1	·	-16.5	-0.5	·	·	·
O=C(Nc1cccc(Cl)c1)Nc1ccnc(-c2cccnc2)n1	78.0*	53.7	-17.8	2.5	-0.1	-56.4
CC(=O)c1c(C)[nH]c(C(=O)COc2ccc3ccc(=O)oc3c2)c1C	68.2*	12.9	-8.2	-0.5	9.4	12.4
C=CCN1C(=O)C(CC(=O)Nc2ccc(OCCC)cc2)N(CCCN2CCN(Cc3ccccc3)CC2)C1=S (stereo not drawn)	52.1*	31.6	24.1	1.4	16.5	43.3
O=C(C[C@H]1CC[C@H]2[C@@H](COC[C@@H](O)CN2S(=O)(=O)c2ccccc2Cl)O1)N1CCC(Cc2ccccc2)CC1	·	80.2*	22.7	·	·	·
O=C(COc1ccccc1C(=O)NCc1ccccn1)Nc1ccc(Br)cc1	-15.0	-6.4	64.8*	-21.8	-1.6	-7.2
O=C(CSc1nnc(-c2ccc(F)cc2)c2ccccc12)Nc1ccccc1	-2.8	-12.1	62.8*	-17.5	-0.3	9.6
O=C(Cn1c2ccccc2c(=O)c2ccccc21)N/N=C/c1cc([N+](=O)[O-])ccc1N1CCCCCC1	12.0	12.0	·	-13.1	-0.3	6.5
COc1ccc(COc2cc(-c3cccc(OC)c3)nc3ccc(NC(=O)c4ccccc4)cc23)cc1	33.0	29.0	58.2*	8.5	-1.1	8.1
CO[C@H]1CN(C)C(=O)c2ccc(NS(=O)(=O)c3ccccc3)cc2OC[C@@H](C)NC[C@H]1C	·	·	-1.3	·	·	·
CN(C)c1cccc(N(C)C)c1CNC(=O)NC(=O)c1c(F)cccc1F	33.2	11.2	-1.7	-0.1	-6.9	-10.1
CO[C@H]1CN(C)C(=O)c2ccc(NC(=O)Nc3ccc(Cl)cc3)cc2OC[C@@H](C)N(C(=O)Nc2c(C)noc2C)C[C@H]1C	·	13.3	-7.1	·	·	·
COCC(=O)N1CC2(C1)[C@H](c1ccc(-c3ccc(F)cc3)cc1)[C@H](CO)N2C(=O)C1CC1	·	3.3	-0.8	·	·	·
SMILES	Peg3 promoter	PAX8 inh HTS	EWS-Fli inh	MITF TRPM1 inh	ABHD5 PLIN5 PPI	Shn3 3UTR inh
Cc1cc(O)c(C(C)C)cc1NC(=O)c1ccccc1Cl	1.1	70.4*	-12.4	3.6	1.4	-1.6
COc1ccccc1-c1ccc2c(c1)[C@H]1[C@H](CCN1S(=O)(=O)c1ccccc1OC)[C@@H](CO)N2	·	65.4*	4.3	·	·	·
CCS(=O)(=O)NCC[C@H]1CC[C@@H](NS(=O)(=O)c2ccccc2C)[C@H](CO)O1	·	-1.0	-7.8	·	·	·
CC(/C=C/c1ccc(Cl)o1)=C\C(=O)O	1.8	·	·	15.2	14.3	-5.7
O=C(/C=C/c1ccc2c(c1)OCO2)c1ccc(F)cc1	-90.0	-60.1	-47.7	-60.5	22.3*	-31.9
CN(C)CC(=O)N1[C@H](C#N)[C@H](c2ccc(-c3ccc(C(=O)N(C)C)cc3)cc2)[C@H]1CO	·	-3.3	-5.7	·	·	·
C[C@@H]1CN([C@H](C)CO)C(=O)c2cc(C#CCc3ccccc3)cnc2O[C@@H]1CN(C)Cc1ccc(C(=O)O)cc1	·	-1.3	-14.0	·	·	·
COc1ccc(CN(C)C[C@H]2OCCCC[C@H](C)Oc3ccc(NC(=O)Nc4ccc(F)cc4)cc3C(=O)N([C@@H](C)CO)C[C@H]2C)cc1	·	-15.8	-0.2	·	·	·
Cc1[nH]c2ccccc2c1CN1CCC(Cc2ccccc2)CC1	78.2*	8.8	31.4	19.2	20.6	18.5
CCN1CCN(Cc2ccc(NC(=O)c3ccc(C)c(NC(=O)C(=O)c4c[nH]c5ccccc45)c3)cc2C(F)(F)F)CC1	96.8*	101.1*	58.5*!	82.4*	29.7*!	?
CCC(=O)N1CC[C@@H]2[C@@H](CO)Nc3ccc(C#Cc4cccnc4)cc3[C@@H]21	·	-15.6	-7.1	·	·	·
CC(C)CC#Cc1ccc([C@@H]2[C@@H](CO)N3CCCCN(C(=O)Nc4ccccc4)C[C@H]23)cc1	·	3.8	1.9	·	·	·
COc1ccccc1CNc1nc(NCCOc2ccccc2Cl)c2sccc2n1	59.6*	15.5	28.4	·	5.1	78.1
C[C@@H]1CCCCO[C@H](CN(C)Cc2ccc(C(F)(F)F)cc2)[C@H](C)CN([C@@H](C)CO)C(=O)c2cc(NS(=O)(=O)c3cccs3)ccc2O1	·	93.3*	10.6	·	·	·
Cc1cccc(OCC(=O)Nc2ccc3c(c2)nc(CCN2CCN(c4ccccn4)CC2)n3C)c1	38.7	71.3*	·	37.5	6.3	37.8
O=S(=O)(c1ccccc1)N1CCCCN2[C@H](CO)[C@H](c3ccc(-c4ccccc4F)cc3)[C@@H]2C1	·	22.0	-23.9	·	·	·
O=C1C[C@@H](c2ccc(O[C@@H]3O[C@H](CO)[C@@H](O)[C@H](O)[C@H]3O)cc2)Oc2cc(O)ccc21	-35.0	-26.5	21.1	-16.4	4.9	2.3
COc1ccc(-n2c(-c3ccc(Br)cc3)c[n+]3c2CCC3)cc1	2.8	80.1*	23.4	57.0	4.5	69.7
O=C(C[C@@H]1CC[C@H]2[C@@H](COC[C@@H](O)CN2Cc2cccc(C(F)(F)F)c2)O1)NCc1ccc(F)cc1	·	97.7*	27.9	·	·	·
